Screens as filed in PubChem BioAssay.
This is a sample that favours compounds with a hit; in the whole collection about 19% have one here.
DT40 TDP1 CPT: growth inhibition of DT40 Tdp1-/-;hTDP1 cells with camptothecin (screen for TDP1 inhibitors); chicken DT40 Tdp1-/-;hTDP1 cells + 20 nM CPT, ATP luminescence, 48 h; Potency, µM (titrated, usually from 46.2 µM), without a hit: at the highest dose activity change, negative = growth inhibition, most hits filed as inhibitors; actives 12% (n = 420,000); AID 686979; also: potency is read from the fitted curve at half-maximal effect; nearly all actives have a fitted effect of over 55% in size
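Chicken DT40 Tdp1-/- cells stably complemented with human TDP1 were seeded at 400 cells/well in medium containing 20 nM camptothecin, exposed to pin-transferred compounds, and grown at 37 °C for at least 48 hr. Viability was read as ATP luminescence.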
HT1080 IDH1KD tx: kills HT-1080 cells with IDH1 knockdown | HT-1080 IDH1 knockdown viability, ATP luminescence, 48 h | AID 686971 | actives 2% (n = 360,000) | Potency, µM (doses to about 46.1 µM), without a hit: at the highest dose activity, negative = toxicity, usual class: cytotoxic;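 also: potency is read from the fitted curve at half-maximal effect; 0% = DMSO wells and -100% = cell-free medium wells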
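% activity derives from luminescence (CellTiter-Glo), normalised to DMSO and no-cell wells. HT-1080-IDH1KD cells, 750/well, had 48 h compound exposure at 37 °C.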
ELG1 DNA repair: blocks ELG1-dependent DNA repair in HEK293T cells. HEK293T ELG1-luciferase reporter, luminescence, 16 h; DNA damage induced by 5-fluorouridine. Potency, µM (highest dose often 46.1 µM), for the others: at the highest dose activity change, negative = inhibition, actives largely listed as inhibitors. actives 2.3% (n = 330,000); also: potency is read from the fitted curve at half-maximal effect; nearly all actives have a fitted effect of over 55% in size
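Step one: seed 2,000 cells per well. Step two: pin-transfer compound or DMSO alongside 5-fluorouridine. Step three: incubate 16 hr, 37 °C, 5% CO2. Step four: add ONE-Glo, wait 30 min, read luminescence.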
IL1B secr inh: inhibitors of inflammasome signaling (IL-1 beta secretion); THP-1 LPS/ATP IL-1B secretion, AlphaLISA, 16 h; active compounds read low; activity change, % at 57.5 µM; actives 4.7% (n = 360,000); in the data active = activity change below about -50%; inconclusive = mostly about -30% to -49%
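THP-1 cells pretreated 1 hr with compounds (up to 57.5 uM final), then stimulated with LPS (250 ng/mL final) plus ATP (1.25 mM final); secreted IL-1B measured by AlphaLISA after 16 hr, decreased signal indicating inhibition.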
DT40 TDP1 no CPT: qHTS for Inhibitors of human tyrosyl-DNA phosphodiesterase 1 (TDP1): qHTS in cells in absence of CPT | AID 686978, 2013 | actives 15% (n = 420,000) | DT40 Tdp1-/- hTDP1 cells, no CPT, ATP luminescence, 48 h | Potency, µM (series often up to 46.2 µM), without a hit: at the highest dose activity change, negative = growth inhibition, actives largely listed as inhibitors; also: potency is read from the fitted curve at half-maximal effect; nearly all actives have a fitted effect of over 55% in size
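No-CPT arm: Tdp1-/-;hTDP1 DT40 cells (400/well) plus compounds, incubated ≥48 hr at 37 °C. Readout CellTiter-Glo luminescence.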
HT1080-NT tox: kills 2HG-producing HT-1080-NT fibrosarcoma cells. actives 1.6% (n = 360,000). Potency, µM (highest dose often 46.1 µM), without a hit: at the top dose activity, negative = less viability, usual class: cytotoxic. HT-1080-NT fibrosarcoma viability, CellTiter-Glo ATP luminescence, 48 h. AID 686970;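 also: NT is the 2HG producing partner of a matched IDH1 knockdown line; potency is read from the fitted curve at half-maximal effect; 0% = DMSO-treated cells and -100% = media-only wells without cells; nearly all actives have a fitted effect of over 55% in size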
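HT-1080-NT fibrosarcoma cells (2HG-overproducing), 750 cells/well in RPMI with 5% FBS, dosed after 2 h and incubated 48 h at 37C. CellTiter-Glo luminescence normalized to DMSO and no-cell wells; concentration-response curves fitted and classed.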
Active calls of the source: *; ? = inconclusive; / = no result given; [ ] = another dose, or the depositor's remark. Unless noted, calls follow the shape of the dose curve; as a rule, active = well fitted curve in the direction sought with a large enough effect; inconclusive = small, poorly fitted or top-dose-only effect, or another doubt; inactive = no such curve, though single readings can be large; an effect the other way counts as inactive or inconclusive. Unless noted, % is scaled to controls: 0 for no effect and ±100 for the full control effect.

SMILES	DT40 TDP1 CPT	HT1080 IDH1KD tx	ELG1 DNA repair	IL1B secr inh	DT40 TDP1 no CPT	HT1080-NT tox
CCCOP(=O)(c1ccc(N(C)C)cc1)C(O)c1ccc(Br)cc1 (centres undefined)	-11.3%	1.0%	-9.4%	-6.4	?	0.1%
CCOC(=O)N1CCC(N(C(=O)Nc2cccc(OC)c2)C(C)CC)CC1 (centres undefined)	20.6µM*	-1.5%	-8.4%	16.1	10.3µM*	-27.4%
CCc1c(C)sc(NC(=O)C2CC(c3c(F)cccc3Cl)=NO2)c1C#N (centres undefined)	16.4µM*	-15.8%	-16.5%	-18.0	?	-0.2%
CNc1cccc(-c2ccc(N3CCN(C)CC3)nc2)n1	-5.7%	1.4%	/	-17.2	-4.0%	10.8%
CCN(CCCn1c(=S)[nH]c2ccc(N3CCOCC3)cc2c1=O)c1ccccc1	11.6µM*	?	?	10.9	20.6µM*	?
CCCC(NC(=O)C(C)Sc1nnnn1C1CC1)c1ccccc1 (centres undefined)	-5.9%	-2.1%	4.5%	-1.7	-26.5%	-0.2%
COc1ccc(Nc2ncccc2C(=O)NCc2ccccc2)cc1	-1.4%	5.2%	-1.1%	1.3	-29.0%	-1.4%
C#CC[N+](CC)(CC)CC#Cc1ccccc1	?	-2.6%	?	23.5	18.4µM*	0.7%
O=C(C[n+]1cccc2cc(Cl)ccc21)c1ccc(I)cc1	11.2µM*	/	/	/	11.2µM*	/
Cc1nn(-c2ccccc2)c2sc(C(=O)N3CCCCC3)cc12	?	-25.4%	/	-16.1	?	-15.3%
COC(=O)c1ccc(OCC(O)CN(CCO)CCO)cc1 (centres undefined)	-8.4%	-0.4%	-4.4%	2.2	-14.0%	2.8%
CCC(=O)Nc1cccc(C(=O)/C=C/c2ccccc2)c1	4.11µM*	?	?	-117.4*	5.17µM*	?
O=C(CSCC(=O)NN=Cc1ccccc1O)NN=Cc1ccccc1O	5.8µM*	20.6µM*	/	37.5	5.8µM*	?
O=C(Nc1ccccc1N1CCN(C(=O)c2ccccc2)CC1)c1cc2ccccc2o1	?	4.5%	?	16.7	20.6µM*	8.0%
COCCCNC(=O)CCC(=O)NNc1nc2ccccc2c2nc(C)nn12	11.0%	8.4%	-10.1%	13.3	4.3%	9.3%
CCc1ccccc1N1CC(c2nnc(NC(=O)c3ccco3)s2)CC1=O (centres undefined)	-13.4%	/	/	/	-29.9%	/
CC(C)c1ccc(NC(=O)C2(C)Cc3c(-c4ccccc4)ccnc3O2)cc1 (centres undefined)	18.4µM*	10.0%	/	-6.3	?	?
O=C(C[C@H]1C/C=C\CC[C@@H](Cc2ccc(F)cc2)C(=O)O[C@@H](c2ccccc2)CNC1=O)N[C@H](CO)Cc1ccccc1	18.4µM*	-21.3%	6.8%	-0.4	?	?
CCOc1ccccc1-n1c(CN2CCN(C(=O)c3ccco3)CC2)nc2ccccc2c1=O	?	10µM*	-26.4%	-102.7*	?	5.62µM*
O=C(c1ccc(S(=O)(=O)N2CCc3ccccc3C2)cc1)N1CCCCC1	?	-3.9%	?	21.7	25.9µM*	-3.5%
